In ChEMBL document CHEMBL1157539, “Thousands of chemical starting points for antimalarial lead identification” (Nature, 2010) one finds Inhibition data, which are given here for 40 compounds.

This assay deals with Plasmodium falciparum. Nature of the assay: GSK_TCMDC: Inhibition of Plasmodium falciparum 3D7 in whole red blood cells, using parasite LDH activity as an index of growth. Test compounds present at 2uM. It counts as functional.
In turn, `CN1CCN(CCCN(Cc2csc(-c3ccc(CNCc4ccccc4)cc3)n2)S(=O)(=O)c2ccc(F)cc2)CC1.O=C(O)C(F)(F)F` showed an Inhibition of 100%.
Compound `O=C(Nc1cccc(CN2CCCN(CC3CC3)CC2)c1)c1ccc(-c2ccccc2)cc1.O=C(O)C(F)(F)F` registered an Inhibition of 96%.
`Cc1cc(NCCC(=O)NCCOc2ccccc2)nc(NCCc2ccccc2)n1.O=C(O)C(F)(F)F` had an Inhibition of 99%.
The value for `Cc1cccc(C)c1C1CCN(CCCCNC(=O)c2cc3ccccc3[nH]2)CC1` was 90%; that for `CN(c1ccccc1C(=O)Nc1cc(Cl)ccc1Oc1ccccc1)S(=O)(=O)c1ccccc1` was 99%.
Regarding `Cc1cccc(CN2CCC(Oc3ccc(NC(=O)c4cccs4)cc3Cl)CC2)n1.O=C(O)C(F)(F)F`, the Inhibition worked out at 86%.
Then `O=C(O)C(F)(F)F.O=S(=O)(NCCN1CCCC1)c1ccc(-c2cccc(CNCc3ccccc3)c2)s1`, with 94%; and `Cc1ccc(CN2CCN(CC(O)COc3ccc4c(c3)CCC4)CC2)cc1` (stereo not given), with 95%; and `Cc1[nH]c(CNCCCNc2cc(=O)c3ccccc3[nH]2)c(Br)c1Br`, with 91%.
Then `COc1ccc(NC(=O)CSc2nc(-c3ccccc3Cl)ns2)cc1`, with 96%; and `O=S(=O)(Nc1ccc(CCN2CCC(N3CCCCC3)CC2)cc1)c1ccc2ccccc2c1`, with 100%.
The compound `COc1ccc(CNC2CCN(C)CC2)cc1-c1ccc(S(=O)(=O)NCC2CCCO2)s1.O=C(O)C(F)(F)F` (stereo not given) came in with an Inhibition of 95%.
Then `c1ccc2[nH]c(-c3ccc(-c4ccc(CN5CCN(c6ccncc6)CC5)cc4)s3)nc2c1`, with 100%; and `CC(=O)Nc1cccc(-c2cnc(N)c3cc(-c4ccc5c(c4)OCO5)ccc23)c1`, with 99%; and `O=C(O)C(F)(F)F.c1cc(CNCC2CCCO2)cc(-c2csc(-c3nc4ccccc4[nH]3)c2)c1` (stereo not given), with 91%.
`O=C(Nc1cccc(-c2nn3ncccc3c2-c2ccnc(Nc3ccccc3)n2)c1)c1c(F)cccc1F` showed an Inhibition of 98%.
For `NCCCNc1ccc(-c2ccc(NC(=O)Nc3cc(C(F)(F)F)ccc3F)cc2)cn1.O=C(O)C(F)(F)F`, the Inhibition was determined as 100%.
Then `Cc1nc2ccc3ccc(CNc4ccc(C#N)cc4)cc3c2c(=O)[nH]1`, with 84%.
With `CC(C)c1cc(Oc2c(I)cc(CCNCc3ccccc3)cc2I)ccc1O.Cl`, the Inhibition amounted to 95%.
The compound `CC1CCCN(C(=O)c2cc(-c3ccccn3)nc3c(Cl)cccc23)C1` (stereo not given) showed an Inhibition of 86%.
Then `CN1CCN(CCCN(Cc2cccc(-c3ccc(CNCCc4ccccc4)cc3)c2)C(=O)Nc2ccccc2)CC1.O=C(O)C(F)(F)F`, with 100%; and `CCOc1ccc2c(=NN=Cc3ccc(F)cc3)cc(C)[nH]c2c1`, with 100%.
Turning to `Cc1ccc(CN(Cc2ccc(C(=O)N(C)C)cc2)Cc2ccc3c(c2)OCCO3)cc1C`, the Inhibition was determined as 91%.
The compound `CC(C)Cn1cc(C2CCN(CCN3CCC(CNC(=O)c4ccc(-c5ccc(C(F)(F)F)cc5)cc4)CC3)CC2)c2ccccc21` came in with an Inhibition of 100%.
`CCCCc1ccc(NC(=O)Nc2ccc3c(c2)CCNCC3)cc1.Cl` had an Inhibition of 95%.
Then `CCCCCCNC(=O)c1nn(CCN2CCC(N3CCCC3)CC2)cc1-c1ccc(Cl)c(Cl)c1`, with 100%; and `NCCNc1ccnc2cc(Cl)ccc12`, with 100%.
The value for `Cc1ccc(Cc2c[nH]c(NCCSCc3ccc(CN(C)C)s3)nc2=O)cn1` was 95%; that for `O=c1cc(NCCCNC(c2ccccc2)c2ccc(Cl)c(Cl)c2)[nH]c2ccccc12` (stereo not given) was 89%; that for `Nc1c(Cl)cc(C(O)CNCCCCCCOCCC=C2CCOCC2)cc1Cl` (stereo not given) was 100%.
The value for `Cc1cccc(CNc2nc(C)cc(NCCC(=O)NCc3cccc(F)c3)n2)c1.O=C(O)C(F)(F)F` was 84%.
Compound `CC1CCN(Cc2c(O)ccc3c(O)c(-c4nc5ccccc5s4)c(=N)oc23)CC1` registered an Inhibition of 98%.
The compound `COc1ccc(C=NN=c2cc(C)[nH]c3ccccc23)cc1OC` returned an Inhibition of 91%.
The value for `C=C(NC(=O)C1CCCCC1)C(=O)OC` was 93%; that for `CC1CCN(Cc2ccc(NC(=O)c3cc4ccc5cccnc5c4[nH]3)cc2)CC1` was 100%; that for `CCCCN(CCCC)CCCCNc1c2ccccc2nc2ccccc12.Cl` was 100%.
Then `Cc1cc2nc(-c3ccc(C(=O)NCc4ccc(C(C)(C)C)cc4)cc3)[nH]c2cc1C`, with 100%; and `CC(C)CNC(=O)c1ccnc(-c2ccc(CNC3Cc4ccccc4C3)cc2)c1.O=C(O)C(F)(F)F`, with 99%; and `O=C(Cc1cccs1)NC(CCCN1CCC(Oc2cccc(Cl)c2)CC1)c1ccc(Cl)c(Cl)c1` (stereo not given), with 86%.
Compound `CN(C(=O)c1nn(-c2ccccn2)c2nccc(-c3cccs3)c12)C1CCCCC1` gave an Inhibition of 87%.
